Data published in PubChem BioAssay (NCI).
The panel holds about 83,000 compounds, 20% with a hit somewhere; the sample as a whole holds those more often.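 Treatment: one concentration, 48 hours, 96-well format. Scoring: percent growth, with anything below 10 considered active.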 A number with no mark means an inactive call. Active and inactive are the calls of the source.

Tested on: RPMI-8226 leukemia
Assay: NCI-60 one-dose screen, 48 h (100 = growth as untreated, 0 = no growth, -100 = all killed)
Conditions: 10 µM unless noted
Protocol: Growth inhibition of the RPMI-8226 human tumor cell line is measured as a screen for anti-cancer activity. Cells are grown in 96 well plates and exposed to the test compound for 48 hours. Compounds are tested at a single concentration, which is 10^-5 M for most compounds. The reported endpoint is percent growth (GI% or GIPRCNT), where numbers from 0 - 100% represent growth inhibition, and numbers from -100% - 0 represent cell death. For example, a value of 40 represents 60% growth inhibition. A value of 0 means no net growth occurred over the course of the experiment. A value of -40 indicates 40% of cells at the beginning of the experiment died by the end of the experiment. A value of -100 means all cells are dead at the end of the experiment.
NCI-60 Human Tumor Cell Lines Screen was performed using the standard one-dose NCI protocol, which is described in more detail at https://dtp.cancer.gov/discovery_development/nci-60/default.htm.
Compounds with GIPRCNT values below 10 were considered active. Activity score was based on GIPRCNT using the following formula: […]
Score is 0 for GIPRCNT values of 100 or above, 50 for GIPRCNT values of 0, and 100 for GIPRCNT values of -100.

Compound	growth
N#Cc1ncc(-c2ccc(F)c(F)c2F)c(NC2CCCCCC2)n1	63.1%
Cc1cc(C)c2c(=O)[nH]c(SCC(=O)Nc3cccc(S(=O)(=O)N(C)C)c3)nc2n1	87.5%
c1ccn2nnnc2c1	102%
CCCCC(N)(C(=O)O)C1CCCC1 (stereo not given)	111%
COc1cccc(/C=C/c2c(C(=O)O)cccc2[N+](=O)[O-])c1OC	107%
CCNCc1ccncc1	98.8%
COc1cc2c(cc1OCCCCn1c(-c3cc(=O)c4ccccc4o3)nc3ccccc31)N=C[C@@H]1CCCN1C2=O	67.7%
COc1cccc(-c2nc3sccn3c2-c2ccnc(NCCCNS(=O)(=O)c3ccccc3)n2)c1	28%
CCNc1nc(N2CC(=O)Nc3cc(OC)ccc32)c2ccccc2n1	27.3%
Cc1c(C(=O)NCc2ccccc2)[n+](=O)c2cc(F)ccc2n1[O-]	64.1%
Cc1nn(-c2ccc(Cl)cc2)c(=O)n1CCOc1ccccc1Cl	88.9%
CCN1C(=O)/C(=c2\sc3n(c2=O)C2C(NN=3)N(CC)C(=S)N2CC)c2ccccc21 (stereo not given)	105%
Cc1cc(C)c(NC(=O)c2sc3nc4c(cc3c2N)CN(Cc2ccccc2)CC4)c(C)c1	20.9%
Cc1ccc(C2=NN(c3ccc(S(=O)(=O)NC(=O)NCc4ccccc4)cc3)C(c3ccc(N(C)C)cc3)C2)c(C)c1 (stereo not given)	16.6%
CCN(C(=O)c1cc2ncccc2[nH]1)[C@H]1CCC[C@@H](NCc2cccc(F)c2)C1	91.8%
O=C(NCCCN1CCN(CCCNC(=O)C2CCCCC2)CC1)C1CCCCC1	93.3%
CC(C)(C)c1cc(-c2nc3ccc(N4CCN(CCO)CC4)cc3[nH]2)cc(C(C)(C)C)c1O	1.15% (active)
Nc1c(C(=O)Nc2cccc([N+](=O)[O-])c2)sc2nc3c(cc12)C(O)CCC3 (stereo not given)	52%
CCN(Cc1ccccc1)c1ccc(SC#N)cc1	80.3%
N#Cc1c(NC(=O)c2ccc([N+](=O)[O-])o2)[n+]([O-])c2cc(F)c(F)cc2[n+]1[O-]	111%

Compound	growth
CCN(Cc1ccc(CN(CC)C(=O)C(Cl)(Cl)Cl)cc1)C(=O)C(Cl)(Cl)Cl	32.5%
COc1ccc(Cl)cc1NC(N)=S	100%
Cc1cc(C(=O)CSc2nc3ccccc3c(=O)[nH]2)c(C)n1C	91.6%
O=C(O)c1cn(C2CC2)c2cc(N3CCN(S(=O)(=O)c4ccc(Cl)c(Cl)c4)CC3)c(F)cc2c1=O	4.86% (active)
CC(Br)C(OC(=O)c1ccccc1Cl)c1cc2c(cc1Br)OCO2 (stereo not given)	92.2%
COc1cccc(-c2nc3sccn3c2-c2ccnc(NCCNS(=O)(=O)c3ccccc3)n2)c1	49.5%
Cc1ccnc2nc(C(=O)OCC(=O)Nc3ccc(-c4ccccc4)cc3)nn12	98.1%
CC(C)[C@H](CO)Nc1nc(Nc2ccc(C(=O)NCCNS(=O)(=O)c3cccc4c(N(C)C)cccc34)c(Cl)c2)c2ncn(C(C)C)c2n1	-41.9% (active)
COc1ncc(-c2ccc3ncnc(Nc4cccc(Cl)c4)c3c2)cc1N(S(C)(=O)=O)S(C)(=O)=O	55.8%
Cn1cc(C=O)c2ccccc21	98.4%
Cc1cc2c(c(=O)o1)C(c1ccc(OC(=O)N3CCOCC3)cc1)C(C#N)=C(N)O2 (stereo not given)	109%
Clc1cccc(Cl)c1Cn1c(-c2cncs2)nc2ccccc21	56.7%
FC(F)(F)c1cccc(-n2nnc3cnc(Nc4ccc(N5CCCCC5)cc4)nc32)c1	90.9%
C=C1C(=O)O[C@H]2[C@H]1CC/C(COC(=O)NCCc1ccc(OC)cc1)=C\CC[C@@]1(C)O[C@@H]21	17.5%
COc1ccc2c(c1)NC(=O)CN2c1nc(C)nc2ccccc12	45.2%
O=[N+]([O-])c1cc(S(=O)(=O)OCC2CO2)ccc1Cl (stereo not given)	63.6%
OCc1c(-c2ccccc2)nc2sccn12	111%
C/C(=C\c1csc(C)n1)[C@@H]1C[C@@H]2O[C@]2(C)CCC[C@H](C)[C@H](O)[C@@H](C)C(=O)C(C)(C)[C@@H](O)CC(=O)N1	-45.3% (active)
ClC1=C(Cl)C(Cl)=C(Cl)C1=Cc1ccc(Cl)cc1Cl	-10.7% (active)
CNC(=O)c1cc(Oc2ccc3c(c2)sc2nc(-c4ccc(Cl)cc4)cn23)ccn1	92.4%
